# Screening data: PubChem, National Center for Advancing Translational Sciences (NCATS)
# Sampled rows, rich in hits. Any-hit rate of the full collection: about 2.5%.
# Cruzain inh Det = qHTS Assay for Promiscuous and Specific Inhibitors of Cruzain (with detergent). 200,000 tested, 0.43% active. AID 1478, 2009. purified cruzain, Z-FR-AMC fluorescence, 0.01% Triton. Potency, µM, hits mostly inhibitors; further: nearly all actives have a fitted effect of over 40% in size
# Target sequence (P25779 123-467 limits assumed): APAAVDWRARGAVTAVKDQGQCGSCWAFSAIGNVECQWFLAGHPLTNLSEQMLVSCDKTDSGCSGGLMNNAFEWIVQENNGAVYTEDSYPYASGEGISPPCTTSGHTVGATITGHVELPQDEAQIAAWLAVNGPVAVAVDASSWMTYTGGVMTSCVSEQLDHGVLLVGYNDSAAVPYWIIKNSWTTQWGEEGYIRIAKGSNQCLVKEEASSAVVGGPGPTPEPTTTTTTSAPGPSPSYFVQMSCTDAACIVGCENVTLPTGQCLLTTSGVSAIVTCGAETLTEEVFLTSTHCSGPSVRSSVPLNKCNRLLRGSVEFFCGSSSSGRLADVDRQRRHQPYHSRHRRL
#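 Compounds were screened in titration against cruzain (1.5 nM) with 0.01% Triton X-100 to counter colloidal aggregation. Activity was the AMC fluorescence increase over 60 s after adding 2 uM Z-FR-AMC at pH 5.5.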
# Cruzain inh noDet = qHTS Assay for Promiscuous and Specific Inhibitors of Cruzain (without detergent); Cruzipain (Trypanosoma cruzi), P25779; purified cruzain, Z-FR-AMC fluorescence, no detergent; Potency, µM, most hits filed as inhibitors; 200,000 tested, 2.3% active; further: nearly all actives have a fitted effect of over 40% in size
#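 Purified cruzain at 1.5 nM, pre-incubated 15 min with compound at room temperature in 100 mM sodium acetate pH 5.5, 5 mM DTT, 0.00005% Triton X-100. Reaction started with 2 uM Z-FR-AMC; AMC fluorescence increase over 60 s gives rate.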
# Hits are given with their value; . = inactive; ? = inconclusive. The call rests on the fitted dose curve; in most records, active means well fitted curve in the direction sought with a large enough effect; inconclusive means small, poorly fitted or top-dose-only effect, or another doubt; inactive means no such curve, though single readings can be large; an effect the other way counts as inactive or inconclusive.
SMILES,Cruzain inh Det,Cruzain inh noDet
Cc1cccc(CN2C(=O)N/C(=C/c3cc(C)n(-c4ccccn4)c3C)C2=O)c1,.,25µM
O=C(Nc1nnc(COc2ccc(Cl)cc2)s1)C1CCCO1 (stereo unspecified),.,.
O=C(NC(=Nc1nc2ccccc2o1)NC(=O)c1ccccc1)c1ccccc1,.,12.6µM
Cn1c(CCNC(=O)c2ccccc2)nc2ccccc21,11µM,.
N#Cc1c(NC(=S)NC(=O)c2ccccc2)sc2c1CCN(CCc1ccccc1)C2,.,16µM
CC(=O)N[C@@H](c1ccccc1)[C@]1(C)C[C@H]1[C@@H](C)C(=O)Nc1ccc2ccccc2c1,.,?
COc1cc(NC(=O)c2cnc3c(-c4ccc(F)cc4)c(C)nn3c2C)cc(OC)c1,.,.
CC(C)(C)C(=O)CSc1nc2c(c(-c3cccs3)c1C#N)CCC2,.,25µM
CCCCCCC(=O)N(O)C1CC(=O)N(c2ccc(Br)cc2)C1=O (stereo unspecified),.,10µM
COc1ccc(C2Oc3cc(OC)cc(OC)c3CC2O)cc1 (stereo unspecified),.,.
O=C(CC1N=C2c3ccccc3N=C(SCC(=O)Nc3cccc(Cl)c3)N2C1=O)NCc1cccs1 (stereo unspecified),.,.
NC[C@@H]1O[C@@H](O[C@H]2[C@H](O)[C@@H](O[C@@H]3O[C@@H](CO)[C@H](O)[C@@H](N)[C@@H]3O)[C@H](N)C[C@@H]2N)[C@@H](O)[C@H](O)[C@H]1O,.,.
Cn1c(CCNC(=O)c2ccc(F)cc2)nc2ccccc21,11µM,2.5µM
Cc1nc2cc(NC(=O)N3CCN(c4ccccn4)CC3)ccc2o1,.,.
Cc1ccc(OCCSc2nc3ccccc3n2CC(=O)N2CCOCC2)cc1C,.,.
CCc1nnc(NC(=O)c2oc3cc(C)c(C)cc3c2C)s1,.,13µM
Cc1cccc(NC(=O)NCCOCCn2c(=O)oc3ccccc32)c1C,.,.
CN1C(=O)C2(c3ccccc31)N(c1ccc(Br)cc1)C(=O)CS2(=O)=O (stereo unspecified),.,10µM
COc1ccc(N2Cc3cccc(C(=O)Nc4cccc(F)c4)c3C2=O)cc1,.,.
COc1ccccc1/C=C/C=C1N=C(/C=C/c2ccc(Cl)cc2)OC/1=O,.,16µM
COc1cccc(NC(=O)Cn2c(=O)n(CCC(=O)NCCc3ccc(Cl)cc3)c(=O)c3ccccc32)c1,.,.
O=C(Nc1ccccc1)C1CCN(S(=O)(=O)c2ccc3[nH]c4c(c3c2)CCCCC4)CC1,.,16µM
COc1ccc(NC(=O)/C(C#N)=C\c2cc(C)n(-c3ccc(Oc4ccc([N+](=O)[O-])cn4)cc3)c2C)cc1,.,7.9µM
CCCCCCCCOC(=O)C(NC(=O)CCC(=O)Nc1ccc(S(N)(=O)=O)cc1)C(O)c1ccccc1 (stereo unspecified),.,7.94µM
CCN1CCN(c2oc(/C=C/c3cc(OC)c(OC)c(OC)c3)nc2C#N)CC1,.,.
SMILES,Cruzain inh Det,Cruzain inh noDet
N#Cc1sc2nc(-c3cccs3)cc(-c3ccc(Cl)cc3)c2c1N,.,12.6µM
COc1ccc(S(=O)(=O)Nc2nc3ccccc3nc2Nc2ccc3c(c2)OCO3)cc1,.,?
O=S(=O)(c1ccccc1)c1nc(-c2cccc(Cl)c2)oc1NCc1ccccc1,.,.
Cc1cc(C)c2cc(CN(CCN3CCCC3)C(=O)Nc3ccc(F)cc3)c(=O)[nH]c2c1,.,?
Cc1ccc(S(=O)(=O)NCC(=O)OC2CCOC2=O)cc1 (stereo unspecified),.,.
CCCCCCCCCCCCCCCC(=O)OC(CO)CO,.,?
Cc1ccc2c(=O)cc(C(=O)Nc3c(C(=O)c4ccc(F)cc4)oc4ccccc34)oc2c1C,.,.
COc1ccc(-c2csc(NC(=O)c3ccccc3NS(=O)(=O)c3ccc(C)cc3)n2)cc1,.,?
COC(=O)CSc1nnc(-c2ccccc2OC)n1-c1ccc(C)cc1,.,.
COc1ccc(Cl)cc1N/C(N)=N/c1nc(CSc2ccc(C)cc2)cc(=O)[nH]1,.,?
COc1ccc(OC)c(C2CC(=O)Nc3c2c(=O)[nH]c2nc4ccccc4n32)c1 (stereo unspecified),.,.
N=c1c(S(=O)(=O)c2ccccc2)cc2c(=O)n3ccccc3nc2n1CC1CCCO1 (stereo unspecified),32µM,?
COc1ccc(/C=C/c2nc(C#N)c(N3CCCCCC3)o2)cc1OC,.,?
Cc1ccc(-c2[nH]nc3c2C(c2ccccc2OC(=O)N2CCOCC2)C(C#N)=C(N)O3)cc1 (stereo unspecified),.,25µM
O=C(CCS(=O)(=O)c1ccccc1)Nc1ccc(-c2nc3ccccc3s2)c(O)c1,.,10µM
CC(C)c1ccc(S(=O)(=O)c2nnn3c2nc(NCCc2ccccc2)c2sccc23)cc1,.,10µM
CCOC(=O)c1cc(-c2ccccc2)n(CC(=O)Nc2cccc(OC)c2)c1C,.,.
O=C(c1ccc(N2C(=O)C3CC=C(Cl)CC3C2=O)cc1)N1CCCCC1 (stereo unspecified),.,.
Cc1cc2cc3c(cc2nc1SCC(=O)Nc1nc(C)c(C)s1)OCO3,.,31.6µM
Cc1c(NC(=O)c2ccc(-c3ccc(F)cc3)o2)cccc1-c1nc2ncccc2o1,.,.
COc1ccc(CNC(=O)Cc2c(C)c3c(cc(C)c4c(C)coc43)oc2=O)cc1OC,.,.
O=C(Nc1ccc(O)c(-c2nc3ccccc3o2)c1)C1(c2ccccc2)CCCC1,.,25µM
Cc1ccc(S(=O)(=O)N(CC(=O)Nc2ccc3c(c2)OCO3)c2ccc(C)c(Cl)c2)cc1,.,.
Cc1ccc(C(C)C)c(OCc2ccc(C(=O)Nc3ccc(S(N)(=O)=O)cc3C)o2)c1,.,?
O=c1cc(CSc2ccccc2)[nH]c(=S)[nH]1,.,.
SMILES,Cruzain inh Det,Cruzain inh noDet
Cc1sc(NC(=O)C2CCCC2)c(C#N)c1C,.,.
O=C(NC1CCCC1)c1cnn(-c2ccc(F)cc2F)c1C1CCNCC1,.,.
CCCCC/C=C\C/C=C\C/C=C\CCCCCCC(=O)O[C@H](COCCCCCCCCCCCCCCCC)COP(=O)([O-])OCC[N+](C)(C)C,.,.
COc1ccc(/C=C(\C#N)C(=O)OCC(=O)NCc2ccccc2)cc1,.,32µM
CC1CCC(Nc2nc3c(-c4cccc(C(F)(F)F)c4)nnn3c3ccccc23)CC1 (stereo unspecified),.,.
O=C1c2cccc3cccc(c23)C(=O)N1c1ccc2ncccc2c1,17.8µM,?
CC1CCCN(S(=O)(=O)c2cc(C(=O)NCc3ccccc3Cl)n(C)c2)C1 (stereo unspecified),.,.
Cc1ccc(-c2n[nH]c3c2C(c2ccc(C(C)(C)C)cc2)NC3=O)cc1 (stereo unspecified),.,.
COc1ccc(-n2c(C)cc(/C=C3\SC(=S)N(Cc4ccco4)C3=O)c2C)cc1,.,7.9µM
Cn1cc(S(=O)(=O)N2CCCC2)cc1C(=O)Nc1ccc(C(F)(F)F)cc1,.,.
Cc1ccc(S(=O)(=O)c2nnn3c2nc(NCc2ccc4c(c2)OCO4)c2sccc23)cc1,.,.
CC1(C)CC2CC(C)(CN2S(=O)(=O)c2ccc(C(=O)Nc3ccc(S(=O)(=O)N4CCOCC4)cc3)cc2)C1 (stereo unspecified),.,.
O=C(OCC1OC(OC(=O)c2cc(O)c(O)c(OC(=O)c3cc(O)c(O)c(O)c3)c2)[C@@H](OC(=O)c2cc(O)c(O)c(OC(=O)c3cc(O)c(O)c(O)c3)c2)C(OC(=O)c2cc(O)c(O)c(OC(=O)c3cc(O)c(O)c(O)c3)c2)C1OC(=O)c1cc(O)c(O)c(OC(=O)c2cc(O)c(O)c(O)c2)c1)c1cc(O)c(O)c(OC(=O)c2cc(O)c(O)c(O)c2)c1 (stereo partly specified),16µM,7.9µM
CCS(=O)(=O)c1cccc(C(=O)Nc2ccc(-c3nc4ccccc4s3)c(O)c2)c1,.,.
COc1ccc(OC)c(Nc2nc(-c3sc(NC(=O)c4ccccc4)nc3C)cs2)c1,.,?
